USP1 inh – Inhibitors of USP1/UAF1: Primary Screen. recombinant USP1/UAF1, Ub-Rhodamine cleavage fluorescence. Potency, µM (titrated, usually from 57.1 µM), hits mostly inhibitors. hit rate 0.23% among 390,000. Ubiquitin carboxyl-terminal hydrolase 1 (Homo sapiens), O94782; also: nearly all actives have a fitted effect of over 60% in size
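USP1/UAF1 complex (1 nM) preincubated 15 min at room temperature with compound, then Ub-Rho substrate (150 nM final) added. Kinetic fluorescence at 480/540 nm over 6 reads at 60 s intervals; 50 mM HEPES pH 7.8, 0.5 mM EDTA, 0.1 mg/ml BSA, 1 mM TCEP, 0.01% Tween-20.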
IL-1B inflam inh – qHTS for Inhibitors of Inflammasome Signaling: IL-1-beta AlphaLISA Primary Screen; AID 743279, 2014; hit rate 4.7% among 360,000; THP-1 LPS/ATP IL-1B secretion, AlphaLISA, 16 h; hits give low values; activity change, % at 57.5 µM; in the data active = activity change below about -50%; inconclusive = mostly about -30% to -49%
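THP-1 cells pretreated 1 hr with compounds (up to 57.5 uM final), then stimulated with LPS (250 ng/mL final) plus ATP (1.25 mM final); secreted IL-1B measured by AlphaLISA after 16 hr, decreased signal indicating inhibition.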
ATXN2 expr inh – Primary qHTS for Inhibitors of ATXN expression; HEK-293 ATXN2-luciferase reporter, luminescence, 24 h; Potency, µM (series often up to 57 µM), actives largely listed as inhibitors; hit rate 0.72% among 360,000; AID 1745845, 2022; also: nearly all actives have a fitted effect of over 55% in size
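ATXN2-luciferase reporter cells (luciferase flanked by upstream and downstream ATXN2 gene portions) were treated 24 h at 37 °C with compounds at up to 57 uM. SteadyGlo luminescence gave expression; GF-AFC fluorescence gave viability.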
ATXN viability – Viability Counterscreen for Primary qHTS for Inhibitors of ATXN expression; S2 cells (HEK-293 line with an ATXN2-luciferase reporter) viability, CellTiter-Fluor protease fluorescence, 24 h; Potency, µM (doses to about 56.7 µM), hits mostly cytotoxic; hit rate 0.49% among 400,000; AID 651635, 2014; also: nearly all actives have a fitted effect of over 40% in size
USP2a block – qHTS Assay for Inhibitors of Ubiquitin-specific Protease USP2a Using CHOP2 as the Reporter; USP2 core, Ub-CHOP2 coupled fluorogenic reporter, 485/531; Potency, µM (series often up to 38.3 µM), most hits filed as inhibitors; hit rate 0.01% among 330,000
Target sequence (O75604 whole entry, looked up): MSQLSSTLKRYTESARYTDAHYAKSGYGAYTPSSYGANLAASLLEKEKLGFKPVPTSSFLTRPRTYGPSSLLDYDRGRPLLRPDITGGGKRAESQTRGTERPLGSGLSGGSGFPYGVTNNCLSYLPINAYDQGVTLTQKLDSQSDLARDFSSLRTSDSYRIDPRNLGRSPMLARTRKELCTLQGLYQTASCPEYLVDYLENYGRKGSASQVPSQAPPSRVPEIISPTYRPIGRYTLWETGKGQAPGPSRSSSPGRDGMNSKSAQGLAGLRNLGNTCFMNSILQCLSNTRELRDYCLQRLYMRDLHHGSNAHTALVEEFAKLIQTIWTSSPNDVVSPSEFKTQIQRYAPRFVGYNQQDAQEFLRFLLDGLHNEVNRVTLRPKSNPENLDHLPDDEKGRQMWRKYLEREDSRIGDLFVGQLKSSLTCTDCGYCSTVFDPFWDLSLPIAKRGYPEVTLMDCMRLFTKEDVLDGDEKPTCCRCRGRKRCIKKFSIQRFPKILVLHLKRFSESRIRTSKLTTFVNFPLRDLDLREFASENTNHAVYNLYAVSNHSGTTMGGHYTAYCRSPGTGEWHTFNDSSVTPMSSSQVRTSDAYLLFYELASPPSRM
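USP2 core (10nM final) preincubated 30min RT with compound in 20mM Tris-HCl pH 8.0, 2mM CaCl2, 2mM beta-mercaptoethanol, 0.05% CHAPS; 25nM Ub-CHOP2 plus 25nM reporter substrate added, fluorescence (Ex485/Em531) read after 60min.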
Each line names hits and unclear results; the compound was inactive in the other large screens. A selection: hits, their analogues and other compounds. The true share with any hit is near 4.8%. Unless noted, calls follow the shape of the dose curve; as a rule, active = well fitted curve in the direction sought with a large enough effect; inconclusive = small, poorly fitted or top-dose-only effect, or another doubt; inactive = no such curve, though single readings can be large; an effect the other way counts as inactive or inconclusive.

COc1ccc(-c2n(Cc3ccccc3)c3ccccc3[n+]2Cc2ccccc2)cc1	IL-1B inflam inh -87, ATXN2 expr inh inconclusive
COc1ccc(C(=O)N2CCN(c3nc(C4CC4)nc4sc(C)c(C)c34)CC2)cc1	IL-1B inflam inh -65, ATXN2 expr inh inconclusive
CCC(=O)N[C@@H]1c2ccccc2C2(CCN(Cc3ccccn3)CC2)[C@H]1OC	none (no result: USP1 inh, IL-1B inflam inh, ATXN2 expr inh, USP2a block)
COc1ccc(C(OCC(O)CNCCc2ccc(S(N)(=O)=O)cc2)c2ccc(OC)cc2)cc1 (stereo not given)	IL-1B inflam inh -68
Cc1ccccc1-c1nc(CS(=O)CC(=O)NC2CCCCC2)c(C)o1 (stereo not given)	none (no result: ATXN2 expr inh)
CCCCc1nn2c(=O)cc(COC(=O)c3ccccc3NC(=O)c3cccs3)nc2s1	none (no result: IL-1B inflam inh, USP2a block)
CO[C@H]1[C@H](NC(=O)c2ccncc2)c2ccccc2C12CCN(C(=O)c1ccoc1)CC2	none (no result: USP1 inh, IL-1B inflam inh, ATXN2 expr inh, USP2a block)
COCCNC(=O)Cn1cc(/C=N/NC(=O)c2ccc(Oc3ccc(O)cc3)cc2)c2ccccc21	USP1 inh inconclusive, IL-1B inflam inh -70.2
CC1=C/C(=C(/c2cc(C)c(O)c(Br)c2)c2ccccc2S(=O)(=O)O)C=C(Br)C1=O	IL-1B inflam inh -71, ATXN2 expr inh inconclusive, ATXN viability inconclusive
C=CCNCCCCOc1ccc(OCc2ccccc2)cc1	IL-1B inflam inh -51 (no result: ATXN2 expr inh)
CCCCn1c(-c2ccc(S(=O)(=O)N3CCOCC3)cc2)csc1=Nc1ccccc1	none (no result: IL-1B inflam inh, ATXN2 expr inh, ATXN viability, USP2a block)
COc1ccc(-c2csc3ncnc(Sc4nnnn4C)c23)cc1	ATXN2 expr inh 20µM, ATXN viability inconclusive (no result: USP1 inh, IL-1B inflam inh)
O=C(CCCN1C(=O)/C(=C/c2ccccc2Cl)SC1=S)NNC(=O)c1ccc(Cl)cc1	ATXN2 expr inh inconclusive
c1ccc(Cc2nnc(Sc3ccccc3)c3ccccc23)cc1	IL-1B inflam inh -68.1
Cc1oc(=O)oc1COC(=O)[C@@H]1N2C(=O)[C@@H](NC(=O)[C@H](N)c3ccccc3)[C@H]2SC1(C)C	none (no result: USP1 inh, IL-1B inflam inh, USP2a block)
COC(=O)c1cccc(OCCCN2CCC(C(O)(c3ccccc3)c3ccccc3)CC2)c1	none (no result: USP1 inh, ATXN viability, USP2a block)
O=C(/C=C/c1ccc(S(=O)(=O)N2CCOCC2)cc1)NCc1ccc(Cl)cc1	IL-1B inflam inh -62.2
COc1ccc(CNc2nc(-c3ccccc3)nc3ccccc23)cc1OC	USP1 inh inconclusive, IL-1B inflam inh -62, ATXN viability inconclusive
CN1CCN(C(CNS(=O)(=O)c2ccc([N+](=O)[O-])cc2)c2ccc(F)cc2)CC1 (stereo not given)	none
COc1ccc2nc(C)cc(SCC(=O)N/N=C/c3ccc(O)c(O)c3)c2c1	IL-1B inflam inh inconclusive
COc1ccccc1-n1c(-c2ccc(Cl)cc2)c[nH]c1=S	ATXN viability inconclusive (no result: ATXN2 expr inh)
CC[C@]12c3[nH]c4cc(-c5ccco5)ccc4c3CCN1C(=O)[C@@H](CC(=O)NCc1cccc(C(F)(F)F)c1)C[C@@H]2C(=O)N1CCN(C(=O)c2ccco2)CC1	IL-1B inflam inh -51.4, ATXN2 expr inh inconclusive, ATXN viability inconclusive
O=C(CCN1C(=O)/C(=C/c2ccccc2Cl)SC1=S)Nc1cccnc1	none (no result: ATXN2 expr inh)
Cc1cc(C)nc(NC(=O)c2ccc3c(c2)OCO3)c1	none (no result: USP1 inh, IL-1B inflam inh, ATXN2 expr inh, ATXN viability)
COc1ccc(C2(OC)Oc3cc(OC)ccc3C(=O)C2(O)OC)cc1 (stereo not given)	IL-1B inflam inh -73.6 (no result: USP2a block)
CCOC(=O)C1CCCN(C(=O)c2cc3c(Cl)nc4ccccc4c3s2)C1 (stereo not given)	ATXN2 expr inh 14µM, ATXN viability inconclusive (no result: IL-1B inflam inh, USP2a block)
CCOC(=O)c1c(C)sc2c1N(C(=O)CCl)c1cc(Cl)ccc1S2	IL-1B inflam inh -101, ATXN2 expr inh inconclusive, ATXN viability 18µM
CC(NC(=O)C1CCOCC1)c1nnc2n1CCN(Cc1ccc3cccnc3c1)CC2 (stereo not given)	none (no result: USP1 inh, IL-1B inflam inh, ATXN2 expr inh, USP2a block)
O=C(NNC(=O)c1cc(-c2cccnc2)nc2ccccc12)Nc1ccc(Cl)cc1	IL-1B inflam inh -96 (no result: ATXN viability)

Screening results from PubChem.
